Data reported in ChEMBL document CHEMBL1961873, “Compounds: GSK PKIS; Assays: Nanosyn kinase panel” (2012).

Tests used:
[1] = biological target: T1, Tyrosine-protein kinase ITK/TSK (Homo sapiens) (UniProt Q08881); details: at 1 µM;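 further: values are mean percent inhibition of ITK from the GSK PKIS screen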
T1 sequence (whole entry): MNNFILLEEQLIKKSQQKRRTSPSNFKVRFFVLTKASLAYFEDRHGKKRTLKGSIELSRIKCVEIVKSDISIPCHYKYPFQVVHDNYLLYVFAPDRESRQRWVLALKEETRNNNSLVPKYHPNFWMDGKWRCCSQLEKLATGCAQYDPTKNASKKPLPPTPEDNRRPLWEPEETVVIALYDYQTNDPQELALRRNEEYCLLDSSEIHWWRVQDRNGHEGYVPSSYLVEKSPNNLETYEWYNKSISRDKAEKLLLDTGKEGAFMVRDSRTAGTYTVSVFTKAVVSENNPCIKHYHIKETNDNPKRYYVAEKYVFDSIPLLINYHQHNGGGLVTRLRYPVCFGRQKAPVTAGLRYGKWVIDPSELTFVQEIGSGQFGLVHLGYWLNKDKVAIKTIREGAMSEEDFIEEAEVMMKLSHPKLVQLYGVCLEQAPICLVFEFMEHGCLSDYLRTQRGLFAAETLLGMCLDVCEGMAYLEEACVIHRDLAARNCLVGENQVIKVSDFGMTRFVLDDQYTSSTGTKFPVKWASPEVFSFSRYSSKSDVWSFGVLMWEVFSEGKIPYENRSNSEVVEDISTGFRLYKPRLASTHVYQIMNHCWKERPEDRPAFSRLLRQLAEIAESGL

[2] = biological target: Tyrosine-protein kinase JAK1 (Homo sapiens) (UniProt P23458); details: at 0.1 µM
[3] = biological target: Tyrosine-protein kinase JAK1 (Homo sapiens) (UniProt P23458); details: at 1 µM
[4] = biological target: Tyrosine-protein kinase JAK2 (Homo sapiens) (UniProt O60674); details: at 0.1 µM
[5] = biological target: Tyrosine-protein kinase JAK2 (Homo sapiens) (UniProt O60674); details: at 1 µM
[6] = biological target: T2, Tyrosine-protein kinase JAK3 (Homo sapiens) (UniProt P52333); details: at 0.1 µM
T2 sequence (whole entry): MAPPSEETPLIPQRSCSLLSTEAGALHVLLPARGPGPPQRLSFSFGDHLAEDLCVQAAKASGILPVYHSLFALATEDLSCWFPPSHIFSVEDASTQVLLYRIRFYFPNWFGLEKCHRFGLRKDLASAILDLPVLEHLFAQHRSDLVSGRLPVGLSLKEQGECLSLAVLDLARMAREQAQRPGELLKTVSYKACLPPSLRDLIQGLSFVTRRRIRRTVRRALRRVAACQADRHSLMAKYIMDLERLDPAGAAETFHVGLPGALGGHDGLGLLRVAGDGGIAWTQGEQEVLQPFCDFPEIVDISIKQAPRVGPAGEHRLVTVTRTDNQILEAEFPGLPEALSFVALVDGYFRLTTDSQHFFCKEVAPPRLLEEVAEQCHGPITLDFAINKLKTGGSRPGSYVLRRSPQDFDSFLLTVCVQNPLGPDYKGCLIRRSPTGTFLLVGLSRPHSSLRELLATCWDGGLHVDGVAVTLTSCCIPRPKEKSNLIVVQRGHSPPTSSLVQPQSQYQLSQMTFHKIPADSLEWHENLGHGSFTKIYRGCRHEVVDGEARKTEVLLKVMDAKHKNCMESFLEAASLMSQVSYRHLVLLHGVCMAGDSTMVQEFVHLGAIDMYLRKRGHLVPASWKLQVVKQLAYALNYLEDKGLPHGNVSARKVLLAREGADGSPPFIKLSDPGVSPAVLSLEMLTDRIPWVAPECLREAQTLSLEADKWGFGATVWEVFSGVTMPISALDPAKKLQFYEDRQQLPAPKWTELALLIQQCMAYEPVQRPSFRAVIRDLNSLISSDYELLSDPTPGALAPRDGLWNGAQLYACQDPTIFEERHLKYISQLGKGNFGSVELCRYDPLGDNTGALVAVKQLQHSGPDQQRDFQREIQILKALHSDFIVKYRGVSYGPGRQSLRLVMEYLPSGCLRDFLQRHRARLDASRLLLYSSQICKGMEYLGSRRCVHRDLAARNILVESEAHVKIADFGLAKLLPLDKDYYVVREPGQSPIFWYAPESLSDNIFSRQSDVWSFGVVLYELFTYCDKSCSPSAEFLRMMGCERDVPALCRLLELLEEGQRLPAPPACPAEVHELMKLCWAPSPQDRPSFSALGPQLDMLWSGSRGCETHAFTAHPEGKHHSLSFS

[7] = biological target: T2, Tyrosine-protein kinase JAK3 (Homo sapiens); details: at 1 µM
[8] = biological target: Vascular endothelial growth factor receptor 2 (Homo sapiens) (UniProt P35968); details: at 0.1 µM
[9] = biological target: Vascular endothelial growth factor receptor 2 (Homo sapiens) (UniProt P35968); details: at 1 µM
[10] = biological target: Mast/stem cell growth factor receptor Kit (Homo sapiens) (UniProt P10721); details: at 0.1 µM
[11] = biological target: Mast/stem cell growth factor receptor Kit (Homo sapiens) (UniProt P10721); details: at 1 µM
[12] = system: Mast/stem cell growth factor receptor Kit (Homo sapiens), P10721 [D816V]; details: at 0.1 µM
[13] = system: Mast/stem cell growth factor receptor Kit (Homo sapiens), P10721 [D816V]; details: at 1 µM
[14] = system: Mast/stem cell growth factor receptor Kit (Homo sapiens), P10721 [T670I]; details: at 0.1 µM
[15] = system: Mast/stem cell growth factor receptor Kit (Homo sapiens), P10721 [T670I]; details: at 1 µM
[16] = system: Mast/stem cell growth factor receptor Kit (Homo sapiens), P10721 [V560G]; details: at 0.1 µM
[17] = system: Mast/stem cell growth factor receptor Kit (Homo sapiens), P10721 [V560G]; details: at 1 µM
[18] = biological target: Tyrosine-protein kinase Lck (Homo sapiens) (UniProt P06239); details: at 0.1 µM
[19] = biological target: Tyrosine-protein kinase Lck (Homo sapiens) (UniProt P06239); details: at 1 µM
[20] = biological target: Leukocyte tyrosine kinase receptor (Homo sapiens) (UniProt P29376); details: at 0.1 µM
Sequence of Leukocyte tyrosine kinase receptor (Homo sapiens) (P29376 whole entry): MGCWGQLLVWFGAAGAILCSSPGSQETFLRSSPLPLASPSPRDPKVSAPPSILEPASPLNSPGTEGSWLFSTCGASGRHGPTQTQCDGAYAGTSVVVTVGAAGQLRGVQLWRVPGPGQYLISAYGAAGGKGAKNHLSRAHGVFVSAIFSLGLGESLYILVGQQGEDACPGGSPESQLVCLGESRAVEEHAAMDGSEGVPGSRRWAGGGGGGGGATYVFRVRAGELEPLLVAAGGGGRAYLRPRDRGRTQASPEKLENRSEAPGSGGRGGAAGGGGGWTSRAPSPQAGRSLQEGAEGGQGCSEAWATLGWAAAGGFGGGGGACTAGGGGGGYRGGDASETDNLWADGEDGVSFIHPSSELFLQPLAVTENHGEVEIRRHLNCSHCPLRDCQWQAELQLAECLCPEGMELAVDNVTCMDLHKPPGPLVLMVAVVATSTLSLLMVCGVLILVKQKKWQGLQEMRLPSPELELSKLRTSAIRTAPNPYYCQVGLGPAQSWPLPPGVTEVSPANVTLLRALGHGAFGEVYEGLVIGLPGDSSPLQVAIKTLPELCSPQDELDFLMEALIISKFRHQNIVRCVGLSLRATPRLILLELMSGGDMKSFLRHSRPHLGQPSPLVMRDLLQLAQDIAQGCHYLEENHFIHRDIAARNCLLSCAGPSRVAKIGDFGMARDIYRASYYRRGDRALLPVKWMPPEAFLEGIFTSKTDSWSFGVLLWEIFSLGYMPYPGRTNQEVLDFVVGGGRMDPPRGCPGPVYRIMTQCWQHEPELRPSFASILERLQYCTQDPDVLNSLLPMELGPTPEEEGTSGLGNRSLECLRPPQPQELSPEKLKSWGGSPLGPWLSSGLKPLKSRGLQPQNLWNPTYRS

Sequence of Tyrosine-protein kinase JAK1 (Homo sapiens) (P23458 whole entry): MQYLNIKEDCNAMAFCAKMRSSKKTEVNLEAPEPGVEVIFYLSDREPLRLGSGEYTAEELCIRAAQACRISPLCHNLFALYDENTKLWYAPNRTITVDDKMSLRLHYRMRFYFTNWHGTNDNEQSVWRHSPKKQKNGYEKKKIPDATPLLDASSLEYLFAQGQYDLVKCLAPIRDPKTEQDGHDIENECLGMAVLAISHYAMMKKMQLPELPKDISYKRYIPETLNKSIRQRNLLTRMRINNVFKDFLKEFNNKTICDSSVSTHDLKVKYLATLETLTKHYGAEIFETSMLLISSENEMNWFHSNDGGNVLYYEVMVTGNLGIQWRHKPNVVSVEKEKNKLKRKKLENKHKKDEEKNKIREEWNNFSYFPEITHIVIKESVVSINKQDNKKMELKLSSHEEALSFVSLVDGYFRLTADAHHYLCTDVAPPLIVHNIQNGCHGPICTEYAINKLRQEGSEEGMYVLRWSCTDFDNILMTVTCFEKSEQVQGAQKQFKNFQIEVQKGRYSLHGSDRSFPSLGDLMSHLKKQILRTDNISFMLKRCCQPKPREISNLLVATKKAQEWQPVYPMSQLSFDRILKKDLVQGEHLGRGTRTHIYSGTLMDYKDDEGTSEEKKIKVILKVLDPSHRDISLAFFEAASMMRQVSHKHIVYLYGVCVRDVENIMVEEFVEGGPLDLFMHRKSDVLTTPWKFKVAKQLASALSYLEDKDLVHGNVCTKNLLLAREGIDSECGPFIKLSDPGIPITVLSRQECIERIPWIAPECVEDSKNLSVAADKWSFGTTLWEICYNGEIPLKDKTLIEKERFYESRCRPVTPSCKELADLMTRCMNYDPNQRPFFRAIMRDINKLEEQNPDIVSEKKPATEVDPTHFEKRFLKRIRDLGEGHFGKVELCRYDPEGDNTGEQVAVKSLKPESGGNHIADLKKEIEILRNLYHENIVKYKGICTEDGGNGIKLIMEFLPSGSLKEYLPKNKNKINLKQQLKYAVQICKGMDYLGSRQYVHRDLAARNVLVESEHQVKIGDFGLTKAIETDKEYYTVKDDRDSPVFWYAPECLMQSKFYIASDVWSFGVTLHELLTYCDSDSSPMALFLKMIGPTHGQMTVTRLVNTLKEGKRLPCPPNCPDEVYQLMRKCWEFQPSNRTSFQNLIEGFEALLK
Sequence of Mast/stem cell growth factor receptor Kit (Homo sapiens) (P10721 whole entry): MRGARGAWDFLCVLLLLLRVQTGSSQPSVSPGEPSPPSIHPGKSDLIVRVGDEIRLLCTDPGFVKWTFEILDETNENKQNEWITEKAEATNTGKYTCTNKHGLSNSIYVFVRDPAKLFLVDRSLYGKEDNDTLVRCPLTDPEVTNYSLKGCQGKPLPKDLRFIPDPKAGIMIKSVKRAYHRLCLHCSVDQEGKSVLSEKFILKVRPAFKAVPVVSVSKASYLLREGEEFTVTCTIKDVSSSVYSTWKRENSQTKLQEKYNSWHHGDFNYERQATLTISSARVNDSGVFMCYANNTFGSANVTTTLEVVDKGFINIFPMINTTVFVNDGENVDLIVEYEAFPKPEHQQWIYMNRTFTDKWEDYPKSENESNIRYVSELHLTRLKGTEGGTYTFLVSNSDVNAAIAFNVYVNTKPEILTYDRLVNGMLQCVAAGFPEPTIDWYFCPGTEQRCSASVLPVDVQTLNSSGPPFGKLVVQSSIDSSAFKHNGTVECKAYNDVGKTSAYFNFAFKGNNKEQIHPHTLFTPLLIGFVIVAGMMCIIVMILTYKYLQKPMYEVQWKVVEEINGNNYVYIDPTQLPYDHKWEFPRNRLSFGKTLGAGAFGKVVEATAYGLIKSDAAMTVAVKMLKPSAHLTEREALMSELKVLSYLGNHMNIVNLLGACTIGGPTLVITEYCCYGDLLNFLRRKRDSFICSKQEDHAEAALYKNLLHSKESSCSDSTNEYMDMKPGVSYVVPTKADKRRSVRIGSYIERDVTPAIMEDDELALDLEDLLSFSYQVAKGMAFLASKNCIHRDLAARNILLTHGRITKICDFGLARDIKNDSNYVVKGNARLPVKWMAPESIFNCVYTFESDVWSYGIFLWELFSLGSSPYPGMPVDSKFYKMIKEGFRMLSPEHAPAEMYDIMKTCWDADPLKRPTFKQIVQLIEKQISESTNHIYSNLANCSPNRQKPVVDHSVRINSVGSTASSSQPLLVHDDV
Sequence of Tyrosine-protein kinase Lck (Homo sapiens) (P06239 2-509 limits assumed): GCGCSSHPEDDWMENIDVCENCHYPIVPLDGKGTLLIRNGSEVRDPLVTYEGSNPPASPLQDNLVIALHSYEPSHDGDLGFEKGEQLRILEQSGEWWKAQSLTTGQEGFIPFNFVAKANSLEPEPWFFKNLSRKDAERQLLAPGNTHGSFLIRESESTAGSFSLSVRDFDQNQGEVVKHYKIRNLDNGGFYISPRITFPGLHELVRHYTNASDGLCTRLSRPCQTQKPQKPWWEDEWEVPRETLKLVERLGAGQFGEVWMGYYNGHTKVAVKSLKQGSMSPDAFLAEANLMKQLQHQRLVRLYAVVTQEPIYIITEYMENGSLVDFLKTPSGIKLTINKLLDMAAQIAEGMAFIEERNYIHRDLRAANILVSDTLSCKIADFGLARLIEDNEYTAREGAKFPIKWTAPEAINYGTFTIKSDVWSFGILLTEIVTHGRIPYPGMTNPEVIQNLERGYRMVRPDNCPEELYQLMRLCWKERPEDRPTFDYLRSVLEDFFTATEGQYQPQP
Sequence of Mast/stem cell growth factor receptor Kit (Homo sapiens), P10721 [D816V] (P10721 whole entry D816V): as the sequence (P10721 whole entry) above, with D816V counted along it
Sequence of Vascular endothelial growth factor receptor 2 (Homo sapiens) (P35968 whole entry): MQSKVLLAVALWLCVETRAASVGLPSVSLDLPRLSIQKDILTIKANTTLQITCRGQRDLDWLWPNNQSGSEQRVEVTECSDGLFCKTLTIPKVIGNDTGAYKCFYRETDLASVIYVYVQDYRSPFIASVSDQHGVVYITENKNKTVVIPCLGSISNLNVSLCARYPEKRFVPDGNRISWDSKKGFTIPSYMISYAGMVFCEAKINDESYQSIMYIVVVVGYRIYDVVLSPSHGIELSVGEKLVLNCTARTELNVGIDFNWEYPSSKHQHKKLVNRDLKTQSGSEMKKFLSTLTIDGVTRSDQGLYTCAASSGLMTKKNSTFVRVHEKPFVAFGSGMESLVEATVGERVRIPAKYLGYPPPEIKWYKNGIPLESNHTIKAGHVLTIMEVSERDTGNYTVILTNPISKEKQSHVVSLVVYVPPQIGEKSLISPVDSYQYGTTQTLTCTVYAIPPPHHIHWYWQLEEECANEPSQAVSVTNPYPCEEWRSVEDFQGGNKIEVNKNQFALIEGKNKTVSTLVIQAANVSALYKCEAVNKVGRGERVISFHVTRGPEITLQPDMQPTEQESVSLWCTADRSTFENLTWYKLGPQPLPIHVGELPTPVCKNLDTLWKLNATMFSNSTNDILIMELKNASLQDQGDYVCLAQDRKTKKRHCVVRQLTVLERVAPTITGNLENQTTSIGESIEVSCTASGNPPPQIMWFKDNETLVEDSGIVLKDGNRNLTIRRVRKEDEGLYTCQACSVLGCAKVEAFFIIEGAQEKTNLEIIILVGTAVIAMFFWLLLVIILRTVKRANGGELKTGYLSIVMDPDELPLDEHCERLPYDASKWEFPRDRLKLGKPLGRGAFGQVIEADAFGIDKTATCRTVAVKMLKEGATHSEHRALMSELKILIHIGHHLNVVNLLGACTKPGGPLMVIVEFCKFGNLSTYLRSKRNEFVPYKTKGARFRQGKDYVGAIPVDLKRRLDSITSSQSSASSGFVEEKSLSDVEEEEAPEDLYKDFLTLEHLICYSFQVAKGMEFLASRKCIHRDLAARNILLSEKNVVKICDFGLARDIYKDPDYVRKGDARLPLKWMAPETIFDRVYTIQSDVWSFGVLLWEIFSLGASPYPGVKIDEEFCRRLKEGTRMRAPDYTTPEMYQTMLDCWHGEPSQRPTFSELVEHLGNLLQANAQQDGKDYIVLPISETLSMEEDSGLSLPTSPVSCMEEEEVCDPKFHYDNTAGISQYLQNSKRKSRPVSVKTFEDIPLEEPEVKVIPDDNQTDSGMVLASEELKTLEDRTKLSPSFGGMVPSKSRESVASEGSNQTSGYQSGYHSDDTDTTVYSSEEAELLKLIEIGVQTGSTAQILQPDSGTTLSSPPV
Sequence of Mast/stem cell growth factor receptor Kit (Homo sapiens), P10721 [T670I] (P10721 whole entry T670I): as the sequence (P10721 whole entry) above, with T670I counted along it
Sequence of Mast/stem cell growth factor receptor Kit (Homo sapiens), P10721 [V560G] (P10721 whole entry V560G): as the sequence (P10721 whole entry) above, with V560G counted along it

| SMILES | inhibition [1] [%] | inhibition [2] [%] | inhibition [3] [%] | inhibition [4] [%] | inhibition [5] [%] | inhibition [6] [%] | inhibition [7] [%] | inhibition [8] [%] | inhibition [9] [%] | inhibition [10] [%] | inhibition [11] [%] | inhibition [12] [%] | inhibition [13] [%] | inhibition [14] [%] | inhibition [15] [%] | inhibition [16] [%] | inhibition [17] [%] | inhibition [18] [%] | inhibition [19] [%] | inhibition [20] [%] |
| --- | --- | --- | --- | --- | --- | --- | --- | --- | --- | --- | --- | --- | --- | --- | --- | --- | --- | --- | --- | --- |
| Fc1ccc(-c2nn3ncccc3c2-c2ccnc(Nc3ccc4c(c3)OCCO4)n2)cc1 | 0.31 | 3.02 | 2.04 | 0.34 | 1.88 | -0.15 | -1.41 | 30.6 | 75.5 | 60.7 | 91.9 | 3.55 | 4.13 | 5.56 | 27.3 | 16.3 | 64.5 | 44.7 | 85.1 | 3.99 |
| O=C(Nc1n[nH]c2cc(-c3ccc(F)cc3)ccc12)C1CC1 | 2.49 | 1.55 | 4.17 | 1.12 | 1.73 | -0.91 | -0.96 | 6.51 | 19.5 | 3.1 | 5.1 | 3.06 | 5.66 | 3.36 | 4.92 | -2.61 | 0.08 | 1.9 | 7.59 | 2.47 |
| CCn1c(-c2nonc2N)nc2c(C#CC(C)(C)O)ncc(OC3CCNCC3)c21 | 2.09 | 3.54 | 3.51 | 1.5 | 2.39 | -2.24 | -1.24 | 27.1 | 76.1 | 2.24 | 3.87 | 4.97 | 6.05 | 1.16 | -0.54 | -0.47 | 0.39 | 2.33 | 4.05 | 1.83 |
| N#Cc1c(NC(=O)CN2CCOCC2)sc2c1CCCC2 | 3.52 | 2.38 | 9.38 | 2.3 | 3.35 | -0.09 | 1.28 | 4.13 | 6.56 | 6.21 | 7.99 | 3.63 | 3.93 | 4.93 | 3.32 | 2.47 | 3.82 | 1.87 | 4.64 | 4.93 |
| CCNC(=O)O[C@H]1CN[C@H](C#Cc2cc3ncnc(Nc4ccc(OCc5cccc(F)c5)c(Cl)c4)c3s2)C1 | 1.96 | 7.02 | -0.58 | 3.47 | 2.64 | -1.24 | 1.79 | 6.2 | 4.4 | 4.29 | 2.58 | 2.43 | 3.63 | 2.76 | 0.45 | 0.45 | 5 | 3.42 | 3.76 | 3.21 |
| COc1cc2ncn(-c3cc(OCc4ccccc4C(F)(F)F)c(C(=O)N(C)C)s3)c2cc1OC | 1.76 | -1.58 | 8.12 | 0.32 | -0.19 | -0.48 | 14.7 | 6.67 | 27.5 | 0.26 | 3.36 | 0.31 | 3.99 | -0.65 | 1.38 | -2.81 | 1.25 | 2.04 | 11.2 | 1.37 |
